Compounds without any hit were thinned out: in the full panel of roughly 83,000, 20% have a hit.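 Method: cells in 96-well plates; compound added at one concentration; 48 h incubation; percent growth measured; values under 10 scored active.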 A number with no mark means an inactive call. The source made the active and inactive calls.

Holding throughout (test): NCI-60 one-dose screen, 48 h (100 = growth as untreated, 0 = no growth, -100 = all killed)
The test system of one assay is HCT-15 colon. The note with it: 10 µM unless noted.
In a further assay the test system is HT29 colon. The note with it: 10 µM unless noted.
The next assay deals with SNB-75 CNS. Particulars: 10 µM unless noted.
In a further assay the test system is SNB-19 CNS. Particulars: 10 µM unless noted.
The next assay concerns U251 CNS. Particulars: 10 µM unless noted.
In a further assay the test system is PC-3 prostate. Particulars: 10 µM unless noted.
For a further assay, the system named is SK-MEL-5 melanoma. Particulars: 10 µM unless noted.
In the next assay the test system is UACC-62 melanoma. The note with it: 10 µM unless noted.
Another assay relates to SK-MEL-28 melanoma. The note with it: 10 µM unless noted.
In the next assay the test system is LOX IMVI melanoma. The note with it: 10 µM.

As to `CCC12OC(COc3ccccc3)CN1CCN2c1ccccc1` (stereo not drawn), the growth is 105% [100 µM] in the assay with HCT-15 colon; 111% [100 µM] with HT29 colon; 84.4% [100 µM] in the assay with SNB-75 CNS; 96.9% [100 µM] in the assay on SNB-19 CNS; 101% [100 µM] with U251 CNS; 102% [100 µM] in the assay on PC-3 prostate. Further, the growth is 104% [100 µM] with SK-MEL-5 melanoma, 89.5% [100 µM] in the assay on UACC-62 melanoma and 103% [100 µM] in the assay with SK-MEL-28 melanoma.

Consider `CN(C)CCOC(=O)Nc1ccc(Cc2ccc(NC(=O)OCCN(C)C)cc2)cc1`, for which the growth in the assay with HCT-15 colon is 63.1% [100 µM]; with HT29 colon it was 14.5% [100 µM]; with SNB-75 CNS, 89% [100 µM]; in the assay on SNB-19 CNS, 99.6% [100 µM]; with U251 CNS, 69.4% [100 µM]; in the assay on PC-3 prostate, 60.5% [100 µM]. Further, the growth in the assay on SK-MEL-5 melanoma is 54.8% [100 µM]; in the assay with UACC-62 melanoma, 1.99% [100 µM] (active); in the assay with SK-MEL-28 melanoma it was 18.7% [100 µM].

Consider `COC(=O)c1ccccc1C(=O)c1c(C)cc(C)cc1C`, for which the growth in the assay with HCT-15 colon is 101%; in the assay with HT29 colon, 93.8%; with SNB-75 CNS it was 96.5%; in the assay on SNB-19 CNS, 103%; in the assay with U251 CNS, 91.2%; with PC-3 prostate, 90%. Moreover, the growth in the assay with SK-MEL-5 melanoma was 101%; in the assay with UACC-62 melanoma, 92.5%; with LOX IMVI melanoma it was 102%; with SK-MEL-28 melanoma, 94.9%.

As for `O=[N+]([O-])c1c(O)c(CNCCCO)cc(CNCCCO)c1O`, the growth is 106% in the assay with HCT-15 colon; 107% in the assay on HT29 colon; 91.2% in the assay on SNB-75 CNS; 105% with SNB-19 CNS; 99.6% in the assay on U251 CNS; 88.7% with PC-3 prostate. The growth in the assay with SK-MEL-5 melanoma is 119%; in the assay on UACC-62 melanoma, 97.7%; in the assay with LOX IMVI melanoma, 93.9%; with SK-MEL-28 melanoma, 121%.

Consider `c1ccc(Oc2c3ccccc3nc3ccccc23)cc1`, for which the growth in the assay with HCT-15 colon was 14.6%; in the assay with HT29 colon it was 2.51% (active); with SNB-75 CNS, 41.5%; with SNB-19 CNS, 91.9%; in the assay on U251 CNS, 11.7%; with PC-3 prostate, 20.1%. Besides, the growth with SK-MEL-5 melanoma is 13.6%; in the assay on UACC-62 melanoma it was 45.7%; with LOX IMVI melanoma, 31.3%; in the assay on SK-MEL-28 melanoma it was 61.2%.

For the compound `c1cc(CNCCNCc2ccncc2)ccn1`, the growth was 110% in the assay on HCT-15 colon; 109% in the assay with HT29 colon; 92.5% with SNB-75 CNS; 104% in the assay on SNB-19 CNS; 101% with U251 CNS; 92.1% in the assay with PC-3 prostate. For the same compound, the growth with SK-MEL-5 melanoma was 107%; in the assay on UACC-62 melanoma it was 101%; with SK-MEL-28 melanoma, 101%.

For `COc1ccc(Br)c(C=O)c1`, the growth is 26.8% in the assay with HCT-15 colon; 76.3% in the assay on HT29 colon; 54.8% in the assay on SNB-75 CNS; 74.8% with SNB-19 CNS; 39.1% with U251 CNS; 71.7% with PC-3 prostate. In addition, the growth is 81.8% in the assay with SK-MEL-5 melanoma, 63.8% in the assay with UACC-62 melanoma and 86% in the assay with SK-MEL-28 melanoma.

For `NNc1ncnc2nc[nH]c12`, the growth is 44.1% in the assay on HCT-15 colon; 53.7% in the assay on HT29 colon; 89.3% in the assay with SNB-75 CNS; 96% in the assay on SNB-19 CNS; 72.2% in the assay with U251 CNS; 63% in the assay with PC-3 prostate. Also, the results for the growth in the assay with SK-MEL-5 melanoma, in the assay with UACC-62 melanoma and with SK-MEL-28 melanoma were 71.9%, 18.7% and 105%, respectively.

On to `S=c1nc2[nH]c3ccccc3c2n[nH]1`, for which the growth was 97.3% in the assay with HCT-15 colon; 98.6% with HT29 colon; 103% with SNB-75 CNS; 83.3% with SNB-19 CNS; 105% in the assay with U251 CNS; 82.3% with PC-3 prostate. The growth in the assay with SK-MEL-5 melanoma was 90.1%; with UACC-62 melanoma, 87.1%; with SK-MEL-28 melanoma it was 91.7%.

With `CN(C)c1ccc(O)c2c1CC1CC3C(N(C)C)C(=O)C(C(N)=O)=C(O)C3(O)C(=O)C1=C2O` (stereo not drawn), the growth is 25.4% with HCT-15 colon; 57.5% in the assay with HT29 colon; 55.8% in the assay with SNB-75 CNS; 55.5% with SNB-19 CNS; 25.7% in the assay on U251 CNS; 34.6% in the assay on PC-3 prostate. The growth in the assay with SK-MEL-5 melanoma is 25.6%; in the assay with LOX IMVI melanoma, 29.3%; in the assay with SK-MEL-28 melanoma it was 47.4%.

Take `N#C/C(=C\c1ccc2c(c1)OCO2)c1ccccc1`: the growth with HCT-15 colon is 49.4%; in the assay on HT29 colon, 35.5%; with SNB-75 CNS it was 76.2%; in the assay on SNB-19 CNS it was 86.4%; in the assay with U251 CNS it was 55%; with PC-3 prostate it was 84.8%. For the same compound, the results for the growth in the assay on SK-MEL-5 melanoma, with LOX IMVI melanoma and with SK-MEL-28 melanoma were 54.6%, 78.3% and 87.7%, respectively.

On to `O=c1cc(Cl)nc2ccccn12`, for which the growth in the assay on HCT-15 colon was 109%; in the assay with HT29 colon, 111%; in the assay on SNB-75 CNS, 109%; with SNB-19 CNS, 103%; in the assay with U251 CNS, 107%; in the assay on PC-3 prostate it was 96.7%. The growth in the assay with SK-MEL-5 melanoma is 105%; in the assay with UACC-62 melanoma, 117%; in the assay on SK-MEL-28 melanoma it was 101%.

As for `NNC(=O)CCCCl`, the growth in the assay with HCT-15 colon was 104%; with HT29 colon, 112%; in the assay on SNB-75 CNS, 95%; with SNB-19 CNS, 121%; with U251 CNS, 98.3%; with PC-3 prostate it was 104%. Further, the figures for the growth in the assay on SK-MEL-5 melanoma, in the assay with UACC-62 melanoma and in the assay on SK-MEL-28 melanoma were 102%, 103% and 110%, respectively.

As to `C1CCc2onc(-c3noc4c3CCCCC4)c2CC1`, the growth is 103% in the assay with HCT-15 colon; 103% in the assay on HT29 colon; 112% in the assay with SNB-75 CNS; 98% in the assay with SNB-19 CNS; 107% in the assay with U251 CNS; 102% with PC-3 prostate. The figures for the growth in the assay on SK-MEL-5 melanoma, in the assay with UACC-62 melanoma and in the assay on SK-MEL-28 melanoma were 101%, 102% and 112%, respectively.

With `N=C(N)c1nn(C2OC(CO)C(O)C2O)c2nc[nH]c(=O)c12` (stereo not drawn), the growth in the assay on HCT-15 colon was 0.318% (active); with HT29 colon, 11.7%; in the assay with SNB-75 CNS, 9.13% (active); in the assay on SNB-19 CNS, 5.88% (active); with U251 CNS it was 16%; in the assay on PC-3 prostate, -3.91% (active). Besides, the growth with SK-MEL-5 melanoma is -97% (active); in the assay with LOX IMVI melanoma it was -27.8% (active); with SK-MEL-28 melanoma, -53.9% (active).
